# Target: Solute carrier family 2, facilitated glucose transporter member 1 (Homo sapiens) (UniProt P11166)
# Assay: ST_JUDE_LEISH: Cytotoxicity at 2uM final concentration against transgenic Leishmania Mexicana promastigotes LmGLUT1 that are glucose transport deficient and complemented with the human glucose transporter GLUT1. Activity is measured by DNA content using SYBR green in vitro
# Assay type: functional
# Sequence of Solute carrier family 2, facilitated glucose transporter member 1 (Homo sapiens) (P11166 whole entry): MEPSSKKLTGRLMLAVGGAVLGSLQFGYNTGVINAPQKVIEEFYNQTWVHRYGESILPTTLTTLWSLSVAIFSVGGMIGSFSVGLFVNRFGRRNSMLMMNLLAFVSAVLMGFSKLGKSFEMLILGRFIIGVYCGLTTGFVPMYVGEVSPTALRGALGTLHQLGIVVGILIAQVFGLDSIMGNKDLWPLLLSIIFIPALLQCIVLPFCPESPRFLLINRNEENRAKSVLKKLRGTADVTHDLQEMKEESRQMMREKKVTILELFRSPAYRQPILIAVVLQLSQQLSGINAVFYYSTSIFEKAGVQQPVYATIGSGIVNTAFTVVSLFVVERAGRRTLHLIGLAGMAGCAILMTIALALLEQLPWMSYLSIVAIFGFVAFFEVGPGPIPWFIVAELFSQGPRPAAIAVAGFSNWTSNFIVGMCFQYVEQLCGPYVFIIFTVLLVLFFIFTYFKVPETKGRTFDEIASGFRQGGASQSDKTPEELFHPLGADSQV
row,Compound,inhibition [%]
1,O=C(CCNc1ccnc(NCC2CCCCC2)n1)Nc1ccccc1,7.25
2,CN1CC[C@@H](Oc2cc(C(=O)NCc3ccc(Cl)c(Cl)c3)ccc2C(F)(F)F)C1,-0.85
3,CC(C)n1ncc2c(C(=O)N3CCCCCC3)cc(-c3ccccc3)nc21,-0.35
4,CN1CCN(c2cc(NC(=O)Nc3ccc(-c4ccncc4)c(Cl)c3)ccc2Br)CC1,10.9
5,c1ccc(-c2nc(Nc3nc4ccccc4[nH]3)[nH]c2-c2ccccc2)cc1,10.8
6,O=C(Nc1cccc(-c2ccc(-c3nc4ccccc4[nH]3)cc2)c1)c1cnn2cccnc12,-0.77
7,Cc1noc(C)c1-c1cccc(CNCc2cccc(-c3ccc(-c4nc5ccccc5[nH]4)s3)c2)c1,8.57
8,COc1ccc(-c2cccc(NC(=O)c3ccc(Cl)cc3)c2)cc1CN1CCNCC1,2.69
9,N=C(N)Nc1nc(-c2ccc(NCc3ccc(CNc4cccc(-c5csc(NC(=N)N)n5)c4)cc3)cc2)cs1,0.36
10,CC(=O)Nc1nc(C(=O)Nc2ccc(-c3cccc(-c4nc5cc(F)ccc5[nH]4)c3)cc2)cs1,2.47
11,CS(=O)(=O)NCCCNCc1cccc(-c2csc(-c3nc4ccccc4[nH]3)c2)c1,-0.84
12,CC(=O)c1sc(NC(=O)Nc2ccc(C)cc2C)nc1C,14
13,O=C(/C=C/c1ccc(Cl)c(Cl)c1)NCCCCCN1CCC(NC(=O)Nc2ccc([N+](=O)[O-])cc2)CC1,-0.34
14,Nc1nc(N)c(-c2ccccc2)c(=O)[nH]1,4.51
15,COc1ccc(CNc2ccnc(-n3cnc4cc(C)c(C)cc43)n2)cc1Cl,4.37
16,COc1ccccc1NC(=O)Nc1ccc(-c2ccc(-c3nc4cccc(C)c4[nH]3)s2)cc1,3.53

# Reference: ChEMBL document CHEMBL3433997, “St. Jude Leishmania screening dataset” (2016)
